Source: PubChem BioAssay (Tox21)
Several values for one entry are separate records, joined by “and”; a condition that tells them apart may be missing. Equal entries are not always repeated. Results filed as inconclusive are left out. Where a call stands in place of a potency, no number is given. A structure can be active in one record and inactive in another. Activity calls are given as the source filed them. Unless noted, the call rests on the fitted dose curve; in most records, active means well fitted curve in the direction sought with a large enough effect in the repeat runs; inconclusive means weak or mixed curves; inactive means no such curve, though single readings can be large; an effect the other way counts as inactive or inconclusive.

How the values were obtained:
[1] = A CellTox Green Cytotoxicity Assay to monitor cytotoxicity in HepG2 cells - 8 hour (AID 1224890); further: nearly all actives have a fitted effect of over 45% in size; further: potency means the concentration at half of the fitted maximal effect
Method in brief: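 Cytotoxicity was tracked as dead-cell DNA fluorescence in HepG2 cells treated with test compounds at 37 C; each time-point value comes from one kinetic series spanning 0, 8, 16, 24, 32 and 40 h.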

[2] = qHTS assay to identify small molecule antagonists of the estrogen receptor alpha (ER-alpha) signaling pathway using the BG1 cell line in the presence of 0.1 nM 17-beta-estradiol - cell viability counter screen (AID 1259241); further: nearly all actives have a fitted effect of over 40% in size
Method in brief: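 In this screen, hormone-deprived VM7Luc4E2 cells were seeded at 4,000 per well, dosed with compound and 0.1 nM estradiol final, and incubated 22 hr at 37C and 5% CO2; fluorogenic live-cell protease signal reported viability.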

[3] = qHTS assay to identify small molecule antagonists of the androgen receptor (AR) signaling pathway using the MDA cell line in the presence of 0.5 nM R1881 - cell viability counter screen (AID 1259242); further: nearly all actives have a fitted effect of over 45% in size
Method in brief: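 Cells seeded at 3,000/well and allowed 5 hr at 37C, 0% CO2 before compound transfer and R1881 (0.5 nM final) addition; 16 hr later, live-cell protease fluorescence indicated cytotoxicity.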

[4] = qHTS assay to identify small molecule HDAC inhibitors (AID 1259364); further: potency means the concentration at half of the fitted maximal effect;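 further: wild-type HCT-116 cells with endogenous class I/II HDAC activity; nearly all actives have a fitted effect of over 45% in size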
Method in brief: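 HCT-116 wt cells, 1,500/well, overnight attach. Compounds (DMSO) 2 h, 37 °C. HDAC-Glo I/II, 30 min RT. Luminescence.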

[5] = qHTS assay to identify small molecule HDAC inhibitors - cell viability counter screen (AID 1259365); further: series mostly up to about 92 µM; nearly all actives have a fitted effect of over 50% in size
Method in brief: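 Measured quantity is CellTiter-Glo luminescence from wild-type HCT-116 cells after compound incubation of 2hr at 37C, 5% CO2; reagent developed 30min at room temperature.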

[6] = qHTS assay to identify small molecule agonists of the sonic hedgehog signaling (Shh) pathway - cell viability counter screen (AID 1259366); further: nearly all actives have a fitted effect of over 50% in size; further: potency means the concentration at half of the fitted maximal effect
Method in brief: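 In quantitative high-throughput format, 3T3 Gli1-Luc cells were exposed to compounds for 24hr and multiplexed for viability using CellTiter-Fluor, incubated 1hr at 37C before the fluorescence read.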

[7] = qHTS assay to identify small molecule antagonists of the sonic hedgehog signaling (Shh) pathway - cell viability counter screen (AID 1259367); further: nearly all actives have a fitted effect of over 55% in size; further: potency means the concentration at half of the fitted maximal effect
Method in brief: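 Tox21 library chemicals were tested on a Gli1-Luc NIH/3T3 clone (2,000 cells/well) stimulated by conditioned medium; viability was quantified as fluorescence from CellTiter-Fluor reagent added at 23 hr.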

[8] = qHTS assay to identify small molecule agonists of the sonic hedgehog signaling (Shh) pathway (AID 1259368; calls by dose curve;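 further: NIH/3T3-derived 3T3Gli1-Luc cells carrying a stable Gli1-driven firefly luciferase reporter; series mostly up to about 92 µM; nearly all actives have a fitted effect of over 15% in size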)
Method in brief: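 Following a 24 hr incubation with DMSO-dissolved compounds at 37 C, 5% CO2, Gli1-Luc NIH/3T3-derived cells received luciferase reagent for 30 min at room temperature prior to luminescence measurement.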

[9] = qHTS assay to identify small molecule antagonists of the sonic hedgehog signaling (Shh) pathway (AID 1259369; calls by dose curve; further: nearly all actives have a fitted effect of over 45% in size; further: potency means the concentration at half of the fitted maximal effect)
Method in brief: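 Read-out is luminescence from a firefly luciferase gene controlled by the Gli1 response element, in 3T3Gli1-Luc cells pre-incubated 4hr then exposed to compounds and conditioned medium for 24hr.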

[10] = molecular target: Estrogen receptor beta (Homo sapiens) (UniProt Q92731); assay: qHTS assay to identify small molecule agonists of the estrogen receptor beta (ER-beta) signaling pathway (AID 1259377; active means well fitted activation curve with a large enough effect in the signal ratio in the repeat runs, not every such curve was filed as active; the % refers to the signal ratio)
Chain of Estrogen receptor beta (Homo sapiens) (Q92731 whole entry, looked up): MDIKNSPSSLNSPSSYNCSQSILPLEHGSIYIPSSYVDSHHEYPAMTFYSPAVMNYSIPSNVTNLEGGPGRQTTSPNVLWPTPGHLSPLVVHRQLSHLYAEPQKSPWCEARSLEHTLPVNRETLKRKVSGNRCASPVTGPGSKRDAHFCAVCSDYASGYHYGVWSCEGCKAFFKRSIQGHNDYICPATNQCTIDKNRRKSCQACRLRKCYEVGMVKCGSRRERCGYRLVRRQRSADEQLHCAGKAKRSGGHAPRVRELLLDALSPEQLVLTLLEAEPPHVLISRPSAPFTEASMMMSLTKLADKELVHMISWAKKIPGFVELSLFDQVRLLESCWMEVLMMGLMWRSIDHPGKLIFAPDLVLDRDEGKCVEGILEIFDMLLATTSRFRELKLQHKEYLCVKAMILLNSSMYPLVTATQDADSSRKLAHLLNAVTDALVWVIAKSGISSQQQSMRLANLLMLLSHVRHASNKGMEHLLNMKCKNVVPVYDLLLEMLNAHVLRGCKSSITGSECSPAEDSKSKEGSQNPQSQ
Method in brief: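 Reporter cells (HEK293T, ER-beta-UAS-bla) receive compounds or DMSO after a 6 hr pre-incubation. They then incubate 16 hr at 37C/5% CO2, and fluorescence from LiveBLAzer B/G substrate is measured after 2 hours at room temperature.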

[11] = molecular target: Estrogen receptor beta (Homo sapiens) (UniProt Q92731); assay: qHTS assay to identify small molecule antagonists of the estrogen receptor beta (ER-beta) signaling pathway (AID 1259378; active means well fitted inhibition curve with a large enough effect in the signal ratio in the repeat runs, not every such curve was filed as active; the % refers to the signal ratio)
Method in brief: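 ER-beta-UAS-bla HEK293T cells in 2% charcoal-stripped FBS medium treated with compound plus 1nM final 17-beta-estradiol for 16 hr at 37C. Beta-lactamase reporter read by FRET substrate fluorescence after 2 hours at room temperature.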

[12] = qHTS assay to identify small molecule agonists of the androgen receptor (AR) signaling pathway in the presence of an antagonist - cell viability counter screen (AID 1259379); further: nearly all actives have a fitted effect of over 25% in size; further: potency means the concentration at half of the fitted maximal effect
Method in brief: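 Each compound was tested at 15 concentrations on MDA-kb2 cells in the presence of 3.0uM nilutamide. Viability was measured by CellTiter-Fluor fluorescence after a 16 hr incubation at 37C in a CO2-free atmosphere.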

[13] = qHTS assay to identify small molecule agonists of the estrogen receptor beta (ER-beta) signaling pathway - cell viability counter screen (AID 1259380); further: nearly all actives have a fitted effect of over 30% in size; further: potency means the concentration at half of the fitted maximal effect
Method in brief: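 Compounds dissolved in DMSO were pin-transferred onto ER-beta-UAS-bla HEK293T cells that had settled 6 hr, and exposure ran 16 hr at 37C. Following the reporter read, CellTiter-Glo luminescence after 30 min at room temperature indicated cytotoxicity.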

[14] = qHTS assay to identify small molecule phospholipidosis (PLD) inducers (AID 1259344; active means well fitted curve in the direction sought with a large enough effect; an effect the other way counts as inactive or inconclusive)
Method in brief: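 Image-based: LipidTOX Red pit count/intensity per well and per cell; HepG2, 24 h compound at 37 C, PFA fixation, Hoechst counterstain.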

[15] = qHTS assay to identify small molecule antagonists of the estrogen receptor beta (ER-beta) signaling pathway - cell viability counter screen (AID 1259382); further: series mostly up to about 92 µM; nearly all actives have a fitted effect of over 55% in size
Method in brief: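 CellTiter-Glo ATP luminescence measured after the LiveBLAzer read in the same wells; ER-beta-UAS-bla HEK293T cells, 16 hr compound treatment with 1nM 17-beta-estradiol agonist at 37C, 5% CO2.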

[16] = qHTS assay to identify small molecule agonists or antagonists of the thyroid stimulating hormone receptor (TSHR) signaling pathway - wild type cell line counter screen (AID 1259384; calls by dose curve)
Method in brief: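 Wild-type Hek293 cells, 800/well, 18 h at 37C, then compound with Ro20-1724 for 30 min RT. cAMP by HTRF (cAMP-d2/anti-cAMP cryptate), 1 h RT, fluorescence read. 15 concentrations, triplicates.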

Compound | Potency [1] | outcome [2] | outcome [3] | Potency [4] | outcome [5] | Potency [6] | Potency [7] | outcome [8] | Potency [9] | Potency [10] | outcome [11] | Potency [12] | Potency [13] | Potency [14] | outcome [15] | outcome [16]
O=S(=O)(O)OOS(=O)(=O)O | inactive | inactive | inactive | inactive | inactive | inactive | inactive | inactive | inactive | inactive | inactive | inactive | inactive | – | – | –
Nc1ccc(N)cc1 | inactive | inactive | inactive | inactive | inactive | 61.4 µM (active) and inactive | 61.4 µM (active) and 54.5 µM (active) and inactive | – | 54.7 µM (active) and 48.6 µM (active) and inactive | inactive | inactive | inactive | inactive | inactive | inactive | inactive
O=[N+]([O-])c1ccc(Cl)cc1 | inactive | inactive | inactive | inactive | inactive | inactive | inactive | inactive | 42.9 µM (active) and inactive | inactive | inactive | inactive | inactive | – | inactive | inactive
Nc1nc(N)nc(NC2CC2)n1 | inactive | inactive | inactive | inactive | inactive | inactive | inactive | – | inactive | inactive | inactive | inactive | inactive | inactive | inactive | inactive
[N-]=[N+]=CC(=O)OC[C@H](N)C(=O)O | 38.9 µM (active) and inactive | inactive | inactive | inactive | inactive | inactive | inactive | – | inactive | – | – | inactive | inactive | inactive | inactive | inactive
CCOP(=S)(OCC)Oc1ccc([N+](=O)[O-])cc1 | inactive | inactive | inactive | inactive | inactive | inactive | inactive | inactive | inactive | – | – | inactive | inactive | – | inactive | inactive
Cl[C@H]1OCCO[C@@H]1Cl | inactive | inactive | inactive | inactive | inactive | inactive | inactive | inactive | inactive | – | – | inactive | inactive | – | inactive | inactive
CC[N+](=O)[O-] | inactive | inactive | inactive | inactive | inactive | inactive | inactive | inactive | inactive | inactive | inactive | inactive | inactive | – | inactive | inactive
Cc1ccc(N=C=O)cc1N=C=O | inactive | inactive | inactive | inactive | inactive | inactive | inactive | – | inactive | – | – | inactive | 34.3 µM (active) and inactive | – | – | –
ClCCOCCCl | inactive | inactive | inactive | inactive | inactive | inactive | inactive | inactive | inactive | inactive | inactive | inactive | inactive | – | – | –
O=C(O)c1cc(Oc2ccc(C(F)(F)F)cc2Cl)ccc1[N+](=O)[O-] | inactive | inactive | inactive | inactive | inactive | inactive | inactive | – | inactive | inactive | inactive | inactive | inactive | inactive | – | inactive
CCOC(=O)CC(SP(=O)(OC)OC)C(=O)OCC (centres undefined) | inactive | inactive | inactive | inactive | inactive | inactive | inactive | inactive | inactive | inactive | inactive | inactive | inactive | – | inactive | inactive
COc1cc(-c2ccc(N)c(OC)c2)ccc1N | inactive | inactive | inactive | inactive and 27.3 µM (active) | inactive | inactive | inactive | – | 6.78 µM (active) and 8.24 µM (active) | – | – | inactive and 52 µM (active) | 14.7 µM (active) | – | – | –
Clc1cnc(Oc2ccc(Oc3ncc(Cl)cc3Cl)cc2)c(Cl)c1 | inactive | inactive | inactive | inactive | inactive | inactive | inactive | – | inactive | inactive | inactive | inactive | inactive | – | – | –
CN(C)C(=O)C(c1ccccc1)c1ccccc1 | inactive | inactive | inactive | inactive | inactive | inactive | inactive | inactive | inactive | inactive | inactive | inactive | inactive | – | – | –
